High-throughput results (PubChem)
Bim-Mcl-1: inhibitors of Bim peptide binding to Mcl-1, primary screen, biochemical, bead-based flow cytometry, multiplex | Induced myeloid leukemia cell differentiation protein Mcl-1 (Homo sapiens), Q07820 | Bim peptide-Mcl-1 binding | inhibition, % at 10 µM | hit rate 0.1% among 190,000 | AID 1009, 2008; in the data active means inhibition above about 40%
Mcl1 Bid PPI: Mcl-1/Bid binding inhibitors, primary screen, biochemical, TR-FRET, 1536-well; TR-FRET Mcl-1/Bid-Dy647 peptide binding; inhibition, % at 21.7 µM; hit rate 0.97% among 220,000; AID 1021, 2008;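 active means compounds that cut the binding signal by more than half at the single screening dose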;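 further: His-tagged Mcl-1 with europium anti-His antibody binding Bid BH3 peptide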
MCL1 BIM primary: inhibitors of MCL1 binding to BIM-BH3, primary screen, biochemical, fluorescence polarization; AID 2057, 2009; hit rate 0.68% among 320,000; Induced myeloid leukemia cell differentiation protein Mcl-1 (Homo sapiens), Q07820; GST-MCL1 / FITC-Bim-BH3 fluorescence polarization; inhibition, % at 10.9 µM;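 active means inhibition above the mean inhibition of all tested compounds plus 3 SD, set per campaign, cut at about 40% in these data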;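 further: higher means more loss of mP so more displacement of Bim peptide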
Mcl1 Noxa PPI: Mcl-1/Noxa binding inhibitors, primary screen, biochemical, TR-FRET, 1536-well; Induced myeloid leukemia cell differentiation protein Mcl-1 (Homo sapiens), Q07820; TR-FRET Mcl-1/Noxa peptide binding, 2 h; inhibition, % at 21.7 µM; hit rate 1.5% among 220,000;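 active means compounds that cut the protein-peptide binding signal by more than 50% relative to plate controls in a single-dose test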;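 further: His-tagged Mcl-1 with rhodamine Noxa BH3 peptide and terbium anti-His antibody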
GLD-1 RNA inh: GLD-1/TGE RNA complex disruptors, primary screen, biochemical, fluorescence polarization | Female germline-specific tumor suppressor gld-1 (Caenorhabditis elegans), Q17339 | purified GLD-1 + fluorescein TGE RNA | inhibition, % at 5.96 µM | hit rate 0.44% among 320,000;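 active means percent inhibition above a per-plate cutoff, the plate mean of test compounds plus 3 SD, cut at about 30% in these data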
Target sequence (Q17339 whole entry, looked up): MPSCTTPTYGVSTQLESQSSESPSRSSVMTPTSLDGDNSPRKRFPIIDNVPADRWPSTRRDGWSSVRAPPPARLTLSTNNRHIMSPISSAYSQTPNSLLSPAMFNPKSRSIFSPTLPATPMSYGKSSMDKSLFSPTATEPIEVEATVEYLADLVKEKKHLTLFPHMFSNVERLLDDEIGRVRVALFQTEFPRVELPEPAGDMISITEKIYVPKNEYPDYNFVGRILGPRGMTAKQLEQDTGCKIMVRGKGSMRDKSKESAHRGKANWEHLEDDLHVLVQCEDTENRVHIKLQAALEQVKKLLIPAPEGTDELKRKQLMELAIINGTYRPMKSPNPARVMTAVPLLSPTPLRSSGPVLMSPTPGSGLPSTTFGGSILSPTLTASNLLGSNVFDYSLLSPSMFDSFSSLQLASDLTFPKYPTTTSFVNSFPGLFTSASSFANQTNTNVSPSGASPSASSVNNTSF
BCLXL inh: inhibitors of human Bcl-xL, primary screen, biochemical, fluorescence polarization, HTS; Bcl-2-like protein 1 (Homo sapiens), Q07817; GST-Bcl-xL / FITC-Bim BH3 peptide fluorescence polarization; inhibition, % at 10.9 µM; hit rate 0.7% among 320,000; AID 2129, 2009;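 active means inhibition above the mean of all tested compounds plus 3 SD, cutoff set per campaign, cut at about 30% in these data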;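 further: inhibitors lower millipolarization by displacing the labeled peptide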
Bcl-xL conf: Bcl-xL inhibitors blocking Bim BH3 binding, confirmation, counter-screen for MCL1 inhibitor project, biochemical, fluorescence polarization; inhibition, % at 10.9 µM; GST-Bcl-xL / FITC-Bim BH3 peptide FP binding; hit rate 54% among 1,700; shares compounds with MCL1 BIM primary; AID 2166, 2009;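 active means inhibition above a cutoff equal to the mean inhibition of all tested compounds plus 3 SD, cut at about 30% in these data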
MCL1 inh confirm: inhibitors of MCL1 binding to BIM-BH3, confirmation, biochemical, fluorescence polarization, triplicate; hit rate 61% among 1,700; shares compounds with MCL1 BIM primary; GST-MCL1 / FITC-Bim-BH3 fluorescence polarization; inhibition, % at 10.9 µM; AID 2168, 2009;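 active means inhibition above the average of all tested compounds plus 3 SD, cut at about 40% in these data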
Each line names hits and unclear results; the compound was inactive in the other large screens (follow-up assays come after a bar, where shown). Hits are enriched below; roughly 2.3% of the tested compounds scored in any of these assays.

O=C(O)c1ccc(-n2cccc2/C=N\NC(=O)c2cc3cc(Br)ccc3o2)cc1	MCL1 BIM primary 62, Mcl1 Noxa PPI 92 (no result: Bim-Mcl-1) | Bcl-xL conf inactive | MCL1 inh confirm 57
COc1ccccc1NC(=O)Cn1c(O)c(N=NC(=O)c2ccccc2O)c2ccccc21	MCL1 BIM primary 50 | Bcl-xL conf inactive | MCL1 inh confirm 62
Cc1c(N2C(=O)c3ccc4c5c(ccc(c35)C2=O)CC4)c(=O)n(-c2ccccc2)n1C	MCL1 BIM primary 52, Mcl1 Noxa PPI 96 | Bcl-xL conf 33 | MCL1 inh confirm 78
O=C(Nc1ccc2c(c1)nc1n2CCN(C2CCCCC2)C1)NC1CCCCC1	MCL1 BIM primary 67, BCLXL inh 57 | Bcl-xL conf 44 | MCL1 inh confirm 54
COc1ccc(C(=O)c2sc3nc(C)cc(-c4cccs4)c3c2N)cc1	none (no result: MCL1 BIM primary, GLD-1 RNA inh, BCLXL inh)
COc1cc(OC)c(OC)cc1/C=N/N(C)c1ccccc1	none
CSc1ccc(C2C(C#N)=C(N)Oc3cc4c(cc32)OCO4)cc1 (stereo unspecified)	MCL1 BIM primary 43 | Bcl-xL conf inactive | MCL1 inh confirm inactive
CCc1nc(SCC(=O)NCCc2ccccc2)c2c(=O)n(C)c(=O)n(C)c2n1	none (no result: Bim-Mcl-1)
CCN1CCN(Cc2c(O)ccc3c2O/C(=C\c2ccccc2)C3=O)CC1	MCL1 BIM primary 55, BCLXL inh 54 | Bcl-xL conf 59 | MCL1 inh confirm 62
COc1cc(OC)cc(-c2c(-c3cccs3)c3cc(-c4ccn[nH]4)ccc3n2C)c1	none (no result: Bim-Mcl-1, Mcl1 Bid PPI, Mcl1 Noxa PPI)
O=C(OCc1nc2ccsc2c(=O)[nH]1)c1cc(Br)c(Br)s1	none (no result: Bim-Mcl-1, Mcl1 Bid PPI, Mcl1 Noxa PPI)
COc1cc(C2C(C#N)=C(N)Oc3cc(C)oc(=O)c32)cc(OC)c1OC (stereo unspecified)	none (no result: Bim-Mcl-1)
CC1CCN(CCNC(=O)C2CCCN(S(=O)(=O)c3cccc4nsnc34)C2)CC1 (stereo unspecified)	none (no result: Bim-Mcl-1, Mcl1 Bid PPI, Mcl1 Noxa PPI)
CCC(/C=C1\Sc2ccc(OC)cc2N1CCO)=C\c1sc2ccc(OC)cc2[n+]1CCO	Bim-Mcl-1 42
NS(=O)(=O)c1ccc(CNC(=O)c2cc(-c3cccnc3)nc3ccc(Br)cc23)cc1	MCL1 BIM primary 51 (no result: Bim-Mcl-1, Mcl1 Bid PPI, Mcl1 Noxa PPI) | Bcl-xL conf inactive | MCL1 inh confirm inactive
C/C(N)=C(/C#N)C(=O)CSc1nnc(NC(C)C)s1	MCL1 BIM primary 51 | Bcl-xL conf inactive | MCL1 inh confirm 78
CCCOc1ccc(CNC(=S)Nc2ccccc2)cc1Cl	MCL1 BIM primary 42 (no result: Bim-Mcl-1, Mcl1 Bid PPI, Mcl1 Noxa PPI) | Bcl-xL conf inactive | MCL1 inh confirm inactive
Cc1csc(=O)n1CC(=O)OCC(=O)NCc1ccc(F)cc1	none (no result: Bim-Mcl-1, Mcl1 Bid PPI, Mcl1 Noxa PPI)
Nc1cccc2c(=O)c3ccccc3[nH]c12	MCL1 BIM primary 41 (no result: Bim-Mcl-1, Mcl1 Bid PPI, Mcl1 Noxa PPI) | Bcl-xL conf 37 | MCL1 inh confirm inactive
COC(=O)N/N=C/c1cc(N=Nc2ccccc2)ccc1O	none (no result: Bim-Mcl-1)
CC(C)C(=O)NC(c1cccs1)c1cc([N+](=O)[O-])c2cccnc2c1O (stereo unspecified)	Mcl1 Bid PPI 55, Mcl1 Noxa PPI 63
